Experimental data reported in PMC8384837, “Expanding the binding specificity for RNA recognition by a PUF domain”.

How the values were obtained:
Test in all cases: yeast three-hybrid, YBZ-1, SC-Leu-His + 0.5 mM 3-AT, 4 days
Details in all cases: tags: N-Gal4 AD-HA kept; label: inside an RPR1-promoter hybrid RNA with tandem MS2 sites; ssRNA
PUM1 PUF domain R2-GWD = PUM1 PUF domain R2-GWD (Homo sapiens, UniProt Q14671 828-1176, N899G;Y900W;Q903D)
In short: (§1)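 Pumilio-1 PUF domain libraries, randomized (NNK) at the three base-contacting residues of each repeat, were co-expressed with matching RNA elements from a centromeric plasmid in strain YBZ-1 (LexA–MS2 coat fusion, HIS3 reporter). Transformants were plated on SC-Leu (input) and SC-Leu-His + 0.5 mM 3-AT (selection) for four days, and repeat regions were PCR-amplified and Illumina-sequenced. The interaction score is the log2 change in variant frequency from input to selection, with pseudocount 1 where absent.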

PUM1 PUF domain R3-LWC = PUM1 PUF domain R3-LWC (Homo sapiens, UniProt Q14671 828-1176, C935L;R936W;Q939C)
In short: as §1

PUM1 PUF domain R3-LYG = PUM1 PUF domain R3-LYG (Homo sapiens, UniProt Q14671 828-1176, C935L;R936Y;Q939G)
In short: as §1

PUM1 PUF domain R3-RSC = PUM1 PUF domain R3-RSC (Homo sapiens, UniProt Q14671 828-1176, C935R;R936S;Q939C)
In short: as §1

PUM1 PUF domain R5-GRV = PUM1 PUF domain R5-GRV (Homo sapiens, UniProt Q14671 828-1176, C1007G;Q1011V)
In short: as §1

PUM1 PUF domain R1-KPL = PUM1 PUF domain R1-KPL (Homo sapiens, UniProt Q14671 828-1176, S863K;R864P;Q867L)
In short: as §1

PUM1 PUF domain R1-RPC = PUM1 PUF domain R1-RPC (Homo sapiens, UniProt Q14671 828-1176, S863R;R864P;Q867C)
In short: as §1

PUM1 PUF domain R1-TSR = PUM1 PUF domain R1-TSR (Homo sapiens, UniProt Q14671 828-1176, S863T;R864S;Q867R)
In short: as §1

PUM1 PUF domain R1-QLD = PUM1 PUF domain R1-QLD (Homo sapiens, UniProt Q14671 828-1176, S863Q;R864L;Q867D)
In short: as §1

PUM1 PUF domain R4-HWP = PUM1 PUF domain R4-HWP (Homo sapiens, UniProt Q14671 828-1176, N971H;H972W;Q975P)
In short: as §1

PUM1 PUF domain R4-GPT = PUM1 PUF domain R4-GPT (Homo sapiens, UniProt Q14671 828-1176, N971G;H972P;Q975T)
In short: as §1

PUM1 PUF domain R5-HLE = PUM1 PUF domain R5-HLE (Homo sapiens, UniProt Q14671 828-1176, C1007H;R1008L;Q1011E)
In short: as §1

PUM1 PUF domain R6-WYG = target: T1, PUM1 PUF domain R6-WYG (Homo sapiens, UniProt Q14671 828-1176, N1043W;Q1047G)
T1 sequence: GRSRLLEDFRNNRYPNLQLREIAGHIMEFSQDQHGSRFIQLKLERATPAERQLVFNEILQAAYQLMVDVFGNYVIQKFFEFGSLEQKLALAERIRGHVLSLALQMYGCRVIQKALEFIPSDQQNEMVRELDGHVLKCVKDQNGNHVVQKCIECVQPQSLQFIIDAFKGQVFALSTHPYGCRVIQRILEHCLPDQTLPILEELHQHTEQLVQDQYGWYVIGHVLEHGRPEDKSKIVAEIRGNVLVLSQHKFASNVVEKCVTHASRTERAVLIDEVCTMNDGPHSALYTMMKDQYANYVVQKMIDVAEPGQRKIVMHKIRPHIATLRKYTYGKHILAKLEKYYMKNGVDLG
In short: as §1

PUM1 PUF domain R8-KHS = PUM1 PUF domain R8-KHS (Homo sapiens, UniProt Q14671 828-1176, N1122K;Y1123H;Q1126S)
In short: as §1

PUM1 PUF domain R2-DRQ = PUM1 PUF domain R2-DRQ (Homo sapiens, UniProt Q14671 828-1176, N899D;Y900R)
In short: as §1

PUM1 PUF domain R4-MPG = PUM1 PUF domain R4-MPG (Homo sapiens, UniProt Q14671 828-1176, N971M;H972P;Q975G)
In short: as §1

PUM1 PUF domain R5-RSI = PUM1 PUF domain R5-RSI (Homo sapiens, UniProt Q14671 828-1176, C1007R;R1008S;Q1011I)
In short: as §1

PUM1 PUF domain R7-VVK = PUM1 PUF domain R7-VVK (Homo sapiens, UniProt Q14671 828-1176, S1079V;N1080V;E1083K)
In short: as §1

PUM1 PUF domain R3-GPE = PUM1 PUF domain R3-GPE (Homo sapiens, UniProt Q14671 828-1176, C935G;R936P;Q939E)
In short: as §1

PUM1 PUF domain R3-MSN = PUM1 PUF domain R3-MSN (Homo sapiens, UniProt Q14671 828-1176, C935M;R936S;Q939N)
In short: as §1

GGCUAGAACUAGUGGAUCCCCCGGCGCCCGGCGGCUCGAGCCCGGGUAAGUGUAAAGAGUCUGCAUGCCGCCGGGCGCCAUGCCUGCAGGUCGACUCUAGAAAACAUG
binding signal (PUM1 PUF domain R2-GWD): 10.1 log2 enrichment (interaction score)

GGCUAGAACUAGUGGAUCCCCCGGCGCCCGGCGGCUCGAGCCCGGGUAAGUGUAAUUAGUCUGCAUGCCGCCGGGCGCCAUGCCUGCAGGUCGACUCUAGAAAACAUG
binding signal (PUM1 PUF domain R3-LWC): 2.16 log2 enrichment (interaction score)
binding signal (PUM1 PUF domain R3-LYG): 4.62 log2 enrichment (interaction score)
binding signal (PUM1 PUF domain R3-RSC): 3.04 log2 enrichment (interaction score)

GGCUAGAACUAGUGGAUCCCCCGGCGCCCGGCGGCUCGAGCCCGGGUAAGUGUGAAUAGUCUGCAUGCCGCCGGGCGCCAUGCCUGCAGGUCGACUCUAGAAAACAUG
binding signal (PUM1 PUF domain R5-GRV): 2.53 log2 enrichment (interaction score)

GGCUAGAACUAGUGGAUCCCCCGGCGCCCGGCGGCUCGAGCCCGGGUAAGUGUAAAUUGUCUGCAUGCCGCCGGGCGCCAUGCCUGCAGGUCGACUCUAGAAAACAUG
binding signal (PUM1 PUF domain R1-KPL): 3.37 log2 enrichment (interaction score)
binding signal (PUM1 PUF domain R1-RPC): 1.56 log2 enrichment (interaction score)
binding signal (PUM1 PUF domain R1-TSR): 0.81 log2 enrichment (interaction score)
binding signal (PUM1 PUF domain R1-QLD): 4.86 log2 enrichment (interaction score)

GGCUAGAACUAGUGGAUCCCCCGGCGCCCGGCGGCUCGAGCCCGGGUAAGUGUAAAUAGUCUGCAUGCCGCCGGGCGCCAUGCCUGCAGGUCGACUCUAGAAAACAUG
binding signal (PUM1 PUF domain R4-HWP): 5.47 log2 enrichment (interaction score)
binding signal (PUM1 PUF domain R5-GRV): 2.75 log2 enrichment (interaction score)
binding signal (PUM1 PUF domain R4-GPT): 2.42 log2 enrichment (interaction score)
binding signal (PUM1 PUF domain R5-HLE): 1.15 log2 enrichment (interaction score)
binding signal (PUM1 PUF domain R6-WYG): 3.19 log2 enrichment (interaction score)
binding signal (PUM1 PUF domain R2-GWD): 1.77 log2 enrichment (interaction score)
binding signal (PUM1 PUF domain R3-LYG): 2.65 log2 enrichment (interaction score)
binding signal (PUM1 PUF domain R8-KHS): 4.58 log2 enrichment (interaction score)

GGCUAGAACUAGUGGAUCCCCCGGCGCCCGGCGGCUCGAGCCCGGGUAAGUGUAAAUCGUCUGCAUGCCGCCGGGCGCCAUGCCUGCAGGUCGACUCUAGAAAACAUG
binding signal (PUM1 PUF domain R1-KPL): 2.58 log2 enrichment (interaction score)
binding signal (PUM1 PUF domain R1-RPC): 2.57 log2 enrichment (interaction score)
binding signal (PUM1 PUF domain R1-TSR): 2.68 log2 enrichment (interaction score)

GGCUAGAACUAGUGGAUCCCCCGGCGCCCGGCGGCUCGAGCCCGGGUAAGUGUAAAAAGUCUGCAUGCCGCCGGGCGCCAUGCCUGCAGGUCGACUCUAGAAAACAUG
binding signal (PUM1 PUF domain R2-DRQ): 2.96 log2 enrichment (interaction score)
binding signal (PUM1 PUF domain R2-GWD): 3.74 log2 enrichment (interaction score)

GGCUAGAACUAGUGGAUCCCCCGGCGCCCGGCGGCUCGAGCCCGGGUAAGUGUAUAUAGUCUGCAUGCCGCCGGGCGCCAUGCCUGCAGGUCGACUCUAGAAAACAUG
binding signal (PUM1 PUF domain R4-HWP): 4.4 log2 enrichment (interaction score)
binding signal (PUM1 PUF domain R4-GPT): 2.14 log2 enrichment (interaction score)
binding signal (PUM1 PUF domain R4-MPG): 2.39 log2 enrichment (interaction score)

GGCUAGAACUAGUGGAUCCCCCGGCGCCCGGCGGCUCGAGCCCGGGUAAGUGUUAAUAGUCUGCAUGCCGCCGGGCGCCAUGCCUGCAGGUCGACUCUAGAAAACAUG
binding signal (PUM1 PUF domain R5-GRV): 3.07 log2 enrichment (interaction score)
binding signal (PUM1 PUF domain R5-HLE): 2.54 log2 enrichment (interaction score)
binding signal (PUM1 PUF domain R5-RSI): 3 log2 enrichment (interaction score)

GGCUAGAACUAGUGGAUCCCCCGGCGCCCGGCGGCUCGAGCCCGGGUAAGUGUACAUAGUCUGCAUGCCGCCGGGCGCCAUGCCUGCAGGUCGACUCUAGAAAACAUG
binding signal (PUM1 PUF domain R4-MPG): 2.9 log2 enrichment (interaction score)

GGCUAGAACUAGUGGAUCCCCCGGCGCCCGGCGGCUCGAGCCCGGGUAAGUUUAAAUAGUCUGCAUGCCGCCGGGCGCCAUGCCUGCAGGUCGACUCUAGAAAACAUG
binding signal (PUM1 PUF domain R7-VVK): 3.27 log2 enrichment (interaction score)

GGCUAGAACUAGUGGAUCCCCCGGCGCCCGGCGGCUCGAGCCCGGGUAAGUGUAAGUAGUCUGCAUGCCGCCGGGCGCCAUGCCUGCAGGUCGACUCUAGAAAACAUG
binding signal (PUM1 PUF domain R3-LWC): 3.65 log2 enrichment (interaction score)
binding signal (PUM1 PUF domain R3-GPE): 5.98 log2 enrichment (interaction score)
binding signal (PUM1 PUF domain R3-LYG): 6.19 log2 enrichment (interaction score)
binding signal (PUM1 PUF domain R3-MSN): 2.68 log2 enrichment (interaction score)

GGCUAGAACUAGUGGAUCCCCCGGCGCCCGGCGGCUCGAGCCCGGGUAAGUGUCAAUAGUCUGCAUGCCGCCGGGCGCCAUGCCUGCAGGUCGACUCUAGAAAACAUG
binding signal (PUM1 PUF domain R5-HLE): 0.68 log2 enrichment (interaction score)
binding signal (PUM1 PUF domain R5-RSI): 2.24 log2 enrichment (interaction score)
